MEKK2mut PB1 HTS: MEK5 binding signal on mutant MEKK2 PB1, primary screen, biochemical, multiplex bead flow cytometry, Alexa488-MEK5 | Alexa488-MEK5 binding to MEKK2 mutant | percent response, % at 10 µM | hit rate 0.35% among 290,000; in the data active = percent response above about 24%, passing the limit was not always enough
MEKK3 PB1 HTS: modulators of MEKK3-MEK5 PB1 binding, primary screen, biochemical, wildtype MEKK3, multiplex bead flow cytometry, Alexa488-MEK5; Mitogen-activated protein kinase kinase kinase 3 (Homo sapiens), Q99759; bead-based flow cytometry, Alexa488-MEK5 binding to MEKK3; actives lie on both sides; 0 = blocked by unlabeled MEK5, 100 = vehicle; binding response (% of control), % at 10 µM; hit rate 1.4% among 290,000;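 active = binding response more than 3 SD above or below the average of its plate-row segment, actives on both sides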;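 also: Alexa488 bead fluorescence after subtracting the streptavidin-only scavenger bead signal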
MEKK2wt PB1 HTS: modulators of MEK5 binding to wildtype MEKK2, primary screen, biochemical, multiplex bead flow cytometry, Alexa488-MEK5; Mitogen-activated protein kinase kinase kinase 2 (Homo sapiens), Q9Y2U5; Alexa488-MEK5 binding to MEKK2 WT; actives lie on both sides; binding response (% of control), % at 10 µM; hit rate 1.1% among 290,000; in the data active = binding response below about 67% or above about 130%
CendR NRP1 mod: modulators of CendR peptide binding to NRP-1, primary screen, biochemical, fluorescence polarization, uHTS; Neuropilin-1 (Homo sapiens), O14786; FAM-RPARPAR peptide binding to NRP-1; inhibition, % at 25 µM; hit rate 0.85% among 360,000;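 active = inhibition or corrected inhibition above about 18%, plus a signal ratio from 0.5 to 1.5, limit read from the data, passing the limit was not always enough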
SKN-1 inh: suppressors of acrylamide-induced Pgst-4::GFP reporter in worms, primary screen, SKN-1 inhibitor project, whole organism, uHTS, GFP/RFP fluorescence ratio, strain VP596 | C. elegans VP596 Pgst-4::GFP/RFP ratio, 24 h | inhibition, % at 21.8 µM | hit rate 0.49% among 360,000 | AID 624304, 2012;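 active = interference check ratio from 0.5 to 1.5 plus GFP to RFP signal ratio inhibition reaching or exceeding a fixed threshold, cut at about 30% in these data, passing the limit was not always enough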
MEKK2wt confirm: modulators of MEK5 binding to wildtype MEKK2, confirmation, biochemical, single concentration, multiplex bead flow cytometry | hit rate 2.4% among 5,900 | binding response (% of control), % at 10 µM | Alexa488-MEK5 binding to MEKK2 WT; actives lie on both sides | shares compounds with MEKK3 PB1 HTS; in the data active = binding response below about 16% or above about 210%; inactive = in between
MEKK2mut confirm: mutant MEKK2 PB1-MEK5 binding signal retest – biochemical, single concentration, multiplex bead flow cytometry, confirmation; AID 1893, 2009; Alexa488-MEK5 binding to MEKK2 mutant; hit rate 2% among 5,900; shares compounds with MEKK3 PB1 HTS; percent response, % at 10 µM; in the data active = percent response mostly above about 71%, no sharp cut-off; inactive = mostly below about 38%;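 also: higher means compound restores mutant binding toward wildtype level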
MEKK3 confirm: MEKK3 wild-type PB1 binding to MEK5, inhibitors, confirmation, biochemical, bead multiplex flow cytometry, single concentration, wildtype; AID 1894, 2009; binding response (% of control), % at 10 µM; shares compounds with MEKK3 PB1 HTS; hit rate 1.8% among 5,900; Alexa488-MEK5 binding to MEKK3; stronger effect = lower value;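 active = binding response below 72% of control, or above a set upper limit, though filed actives all read lower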;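 also: 100% = DMSO only wells and 0% = binding blocked by excess unlabeled MEK5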
An asterisk follows results filed as active; [ ] = remark or other dose. Compounds with a hit are over-represented: about 3.2% of the library has one in this group of screens.

Screening CCc1cccc(C)c1NC(=S)NCC(c1cccnc1)N1CCOCC1 (stereo not drawn) returned MEKK2mut PB1 HTS 0.0, MEKK3 PB1 HTS 144.0*, MEKK2wt PB1 HTS 106.0, CendR NRP1 mod -3.4, SKN-1 inh 3.7, MEKK2wt confirm 100.0, MEKK2mut confirm 0.0 and MEKK3 confirm 103.0.
Screening CC1=CC(=O)C2=C(C)CCC3C(C)C(=O)OC3C12 (stereo not drawn) returned CendR NRP1 mod -2.5 and SKN-1 inh 4.6.
For Cc1ccc(C(=O)N/C(=C\c2ccc(-c3cccc([N+](=O)[O-])c3)o2)C(=O)NCCCN(C)C)cc1 the results were MEKK2mut PB1 HTS 22.0, MEKK3 PB1 HTS 112.0, MEKK2wt PB1 HTS 141.0*, CendR NRP1 mod -6.2, SKN-1 inh 10.1, MEKK2wt confirm 113.0, MEKK2mut confirm 6.0 and MEKK3 confirm 95.0.
`COc1ccc(CN2CCN(C)CC2)cc1OCc1ccccc1` gave MEKK2mut PB1 HTS -9.0, MEKK3 PB1 HTS 69.0*[inhibitor], MEKK2wt PB1 HTS 82.0, CendR NRP1 mod 7.3, SKN-1 inh 14.7, MEKK2wt confirm 108.0, MEKK2mut confirm 7.0 and MEKK3 confirm 108.0.
Screening CCC(=O)c1ccc(OC)c(OC)c1OCc1ccccc1 returned CendR NRP1 mod -0.2 and SKN-1 inh -2.0.
CN(C)c1ccc(C(=O)n2nnc3ccccc32)cc1 was read as MEKK2mut PB1 HTS -24.0, MEKK3 PB1 HTS 1.0*[inhibitor], MEKK2wt PB1 HTS -7.0*[inhibitor], CendR NRP1 mod 3.9, SKN-1 inh 11.0, MEKK2wt confirm 103.0, MEKK2mut confirm 2.0 and MEKK3 confirm 102.0.
CC(=O)Nc1ccc(S(=O)(=O)NCC2CCC(C(=O)NCc3ccccc3)CC2)cc1 (stereo not drawn) was read as MEKK2mut PB1 HTS 1.0, MEKK3 PB1 HTS 138.0*, MEKK2wt PB1 HTS 129.0, CendR NRP1 mod 9.5, SKN-1 inh 2.6, MEKK2wt confirm 101.0, MEKK2mut confirm 4.0 and MEKK3 confirm 101.0.
Screening CCc1nc2ccc(C(=O)NCCOc3ccc(OC)cc3)cn2c1N(CCC(C)C)CCN(C)C returned CendR NRP1 mod -10.9 and SKN-1 inh 3.3.
For CN(C)C(=O)c1ccc(Oc2ccc(C(=O)N(C)C)cc2)cc1 the results were MEKK2mut PB1 HTS -14.0, MEKK3 PB1 HTS 66.0*[inhibitor], MEKK2wt PB1 HTS 75.0, CendR NRP1 mod -1.3, SKN-1 inh 6.4, MEKK2wt confirm 100.0, MEKK2mut confirm -1.0 and MEKK3 confirm 100.0.
Screening O=C(CSc1nnc(Cc2ccccc2)o1)Nc1ccc(N2CCOCC2)cc1 returned CendR NRP1 mod -4.3 and SKN-1 inh 0.0.
`O=C(CSc1nc(-c2ccccc2)c(-c2ccccc2)[nH]1)Nc1ccc2c(c1)OCO2` gave MEKK2mut PB1 HTS 1.0, MEKK3 PB1 HTS 146.0*, MEKK2wt PB1 HTS 113.0, CendR NRP1 mod 2.8, SKN-1 inh 9.9, MEKK2wt confirm 95.0, MEKK2mut confirm -3.0 and MEKK3 confirm 104.0.
